Results published in PubChem BioAssay AID504467 (National Center for Advancing Translational Sciences (NCATS), 2011).
The whole screen tested about 330,000 compounds, of which about 7,700 (2.3%) were called active. Roughly 26% stayed inconclusive and do not appear here. The call rests on the fitted dose curve; in most records, active means well fitted inhibition curve with a large enough effect; inconclusive means small, poorly fitted or top-dose-only effect, or effect the other way; inactive means flat fitted curve, though single readings scatter. The list comes from a sample in which actives are over-represented; it also holds similar structures and randomly drawn compounds.

Assay: qHTS screen for small molecules that inhibit ELG1-dependent DNA repair in human embryonic kidney (HEK293T) cells expressing luciferase-tagged ELG1; further: nearly all actives have a fitted effect of over 55% in size
Settings: HEK293T ELG1-luciferase reporter, luminescence, 16 h, DNA damage induced by 5-fluorouridine; series mostly up to 46.1 µM; activity change, negative = inhibition: at the top concentration
In short: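 Reporter activity after DNA damage by 5-fluorouridine is monitored. Compound-treated cells incubate 16 hr at 37 °C, then ONE-Glo is added for 30 min before luminescence reading.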
On the % scale 0 is the no-effect control and ±100 the full control effect; potency means the concentration at half of the fitted maximal effect.

Compound	activity change, negative = inhibition	Potency
Cc1ccc(-c2nc(-c3cccnc3)sc2CC(=O)Nc2ccc(C)c(Cl)c2)cc1	–	16.4 µM (active)
O=C(Cc1ccccc1)Nc1ccc(NC(=O)c2cccnc2)cc1	2.94% (inactive)	–
CC1=NN(Cc2ccccc2)C(=O)/C1=C/c1ccc(N(C)C)cc1	12.1% (inactive)	–
CCS(=O)(=O)N1CCC(N2CCN(c3ccccc3)CC2)CC1	1.12% (inactive)	–
Cc1ccc(S(=O)(=O)N2CCCC(C(=O)N3CCN(C)CC3)C2)cc1 (centres undefined)	-5.55% (inactive)	–
COc1cc(Cl)c(C)cc1NC(=O)CSc1nnc(CN2CCCC2)o1	-3.12% (inactive)	–
O=C(Nc1cccc(Cl)c1N1CCOCC1)c1cccnc1	-3.8% (inactive)	–
CCN(CC)S(=O)(=O)c1ccc2[nH]cc(C(=O)NCCc3ccccc3)c(=O)c2c1	–	5.8 µM (active)
COC(=O)[C@]1(Cc2ccccc2)N[C@H](CN(C)S(=O)(=O)c2ccc(OC(F)(F)F)cc2)[C@@H]2C(=O)N(Cc3ccccc3)C(=O)[C@@H]21	1.29% (inactive)	–
COc1ccc(CCN2CNc3c(c(=O)n(C)c(=O)n3C)C2)cc1OC	-11% (inactive)	–
CCCCNc1nc2c(c(=O)n(C)c(=O)n2C)n1Cc1cccc(OC)c1	–	5.17 µM (active)
COc1ccc(NS(=O)(=O)c2ccc(Oc3c(C#N)cccc3C#N)cc2)cc1	–	2.31 µM (active)
COc1ccccc1N1CCN(C(=O)c2cc3c(-c4ccc(Cl)cc4)nn(C)c3s2)CC1	–	11.6 µM (active)
Cn1cc(CCC(=O)NC2CC2)c2ccccc21	-3.64% (inactive)	–
N#C/C(=C\c1cccnc1)C(=O)Nc1ccc(SC(F)F)cc1	19.2% (inactive)	–
C=CCn1c(SCC(=O)NC(=O)Cc2ccccc2)nc2ccccc2c1=O	3.04% (inactive)	–
COc1ccccc1CNC(=O)[C@@H]1CCCN1C(=O)[C@@H]1Cc2ccccc2CN1C(=O)OC(C)(C)C	12.9% (inactive)	–
Cc1ccc(Oc2ccc(N)cc2)cc1	18.9% (inactive)	–
COc1ccccc1C(=O)N(Cc1ccc(C)o1)C1CCS(=O)(=O)C1 (centres undefined)	6.35% (inactive)	–
Cc1cccc(NC(=O)CSc2nc3[nH]ncc3c(=O)[nH]2)c1	13% (inactive)	–
O=C(Cn1ccc2cc(S(=O)(=O)N3CCCC3)ccc21)NCc1ccccc1	14.6% (inactive)	–
Cc1ccc(N(Cc2ccc(C(=O)Nc3ccccc3C(=O)NCc3ccco3)cc2)S(C)(=O)=O)cc1C	–	4.61 µM (active)
CC(C)CCn1c(=O)c2c(nc3n2CCCN3Cc2ccccc2)n(C)c1=O	-15.5% (inactive)	–
COc1ccc2[nH]c3nc(SCC(=O)NC4CC4)nnc3c2c1	8.12% (inactive)	–
CC(=O)NCCn1c(SCC(=O)Nc2ccc(C)cc2)nc2ccccc2c1=O	-0.151% (inactive)	–
CCCCn1c(SCC(=O)NCCc2ccc(OC)c(OC)c2)nc2c1c(=O)n(C)c(=O)n2C	1.48% (inactive)	–

Compound	activity change, negative = inhibition	Potency
Cc1ccc(NC(=O)c2ccc(Cl)nc2)cc1S(=O)(=O)N1CCOCC1	–	23.1 µM (active)
COc1ccc(NC(=O)COC(=O)c2n[nH]c3ccccc23)c(OC)c1	-16.4% (inactive)	–
COc1ccc2c(c1)C(NS(=O)(=O)OCC(Cl)(Cl)Cl)CCC2 (centres undefined)	28.9% (inactive)	–
CC(C#N)(NC(=O)CN1CCN(S(=O)(=O)c2cc(C(F)(F)F)ccc2Cl)CC1)C1CC1 (centres undefined)	2.4% (inactive)	–
CCCN(CCC)c1nc2c(C)cccn2c(=O)c1/C=C1/SC(=S)N(Cc2ccco2)C1=O	-8.81% (inactive)	–
C=C(C)C(=O)Nc1cccc(C(C)=O)c1	3.33% (inactive)	–
Cn1ccsc1=NC(=O)c1cc(S(=O)(=O)N2CCOCC2)ccc1Cl	10.7% (inactive)	–
COc1ccc(NC(=O)C2CCC(CNC(=O)[C@@H]3Cc4ccccc4CN3)CC2)cc1 (some centres undefined)	13.7% (inactive)	–
Cc1ccc(CNC(=O)c2cc(-c3ccccc3C)n(CC3CC(c4cccc([N+](=O)[O-])c4)=NO3)n2)cc1 (centres undefined)	-6.87% (inactive)	–
CN1c2ccc(C=O)c3c(C=O)ccc(c23)N(C)C1(C)C	–	6.51 µM (active)
CN(C)C(=O)CCc1ccc2c3c([nH]c2c1)[C@]1(CCC2CCCC2)[C@@H](C(=O)N2CCOCC2)C[C@H](CC(=O)NCc2ccco2)C(=O)N1CC3	17.9% (inactive)	–
O=C(O)c1ccccc1-c1ccccc1C(=O)Nc1cccc2ccccc12	-3.68% (inactive)	–
Clc1ccc(C[n+]2cc(-c3ccccc3)n3c2CCC3)cc1	–	2.91 µM (active)
CCC(=O)OCCNc1nc(-c2ccccc2)nc2ccccc12	-11% (inactive)	–
COC(=O)C(C)Sc1nc2c(c(=O)n(C)c(=O)n2C)n1Cc1cccc(C)c1 (centres undefined)	5.21% (inactive)	–
CCN(CC(=O)NCc1cccs1)S(=O)(=O)c1ccc(NC(C)=O)cc1	8.48% (inactive)	–
CC(C)(C)OC(=O)Nc1ccc([C@@H](NC(=O)OC(C)(C)C)C(=O)OC(C)(C)C)cc1	6.05% (inactive)	–
O=C(c1cc(-c2ccc(Cl)s2)nc2ccccc12)N1CCOCC1	-3.24% (inactive)	–
Cc1ccc(F)cc1NC(=O)N1CCCN(c2ccc(C(F)(F)F)cn2)CC1	–	5.17 µM (active)
COc1ccc(CC(NC(C)=O)C(=O)NC2CCN(C(=O)c3ccc(OC)c(OC)c3)CC2)cc1OC (centres undefined)	2.36% (inactive)	–
C=CCn1c(SCC(=O)Nc2nc3ccccc3s2)nnc1-c1ccccc1O	-15.9% (inactive)	–
O=C(OCC(=O)N1CCN(C(=O)c2ccco2)CC1)c1ccc(Cl)c(Cl)c1	11.7% (inactive)	–
O=C(NCCc1ccc(F)cc1)c1ccc(S(=O)(=O)N2CCCCC2)cc1	-11.7% (inactive)	–
Cc1c(C(=O)N2CCCC2)c(S(=O)(=O)NCC(C)c2ccccc2)c(C)n1C (centres undefined)	21.9% (inactive)	–
COc1cccc(N(CC(=O)NC2CCCC2)C(=O)Cn2nnc(-c3ccc(C)o3)n2)c1	9.25% (inactive)	–
CCCc1nc(SCC(=O)N2CCCC2)c2c(=O)n(C)c(=O)n(C)c2n1	-27.9% (inactive)	–

Compound	activity change, negative = inhibition	Potency
CCOc1ccc(NC(=O)c2cccc3c2C(=O)N(CC2CCCO2)C3)cc1 (centres undefined)	20.6% (inactive)	–
COc1cccc(CNC(=O)CN2C(=O)NC(Cc3ccccc3)(c3ccccc3)C2=O)c1 (centres undefined)	-5.01% (inactive)	–
COC(=O)c1c(NC(=O)c2ccccc2F)sc2c1C(C(=O)OC)CC2 (centres undefined)	-3.34% (inactive)	–
Cc1c(C(=O)Nc2ccccc2Cl)oc2ccc(S(=O)(=O)N3CCC4(CC3)OCCO4)cc12	–	3.66 µM (active)
CCS(=O)(=O)c1ccc2oc(SCC(=O)N3c4ccccc4CC3C)nc2c1 (centres undefined)	–	23.1 µM (active)
CCN(c1ccccc1)S(=O)(=O)c1ccc(C(=O)Nc2nccs2)cc1	-19.3% (inactive)	–
COCCn1cnnc1SCC(=O)Nc1cccc(S(=O)(=O)N2CCCCC2)c1	4.22% (inactive)	–
COc1cccc(OCC(O)CN2CCN(CCO)CC2)c1 (centres undefined)	14.2% (inactive)	–
Cc1ccc(S(=O)(=O)N2CCN(CC(=O)N/N=C/c3cc([N+](=O)[O-])ccc3Cl)CC2)cc1	-1.1% (inactive)	–
NS(=O)(=O)c1ccc(NC(=O)COC(=O)c2c3c(nc4ccccc24)/C(=C\c2ccc4c(c2)OCO4)CCC3)cc1	–	20.6 µM (active)
COc1ccc(NC(=O)NCCN2CCN(c3ccc(C)cc3)CC2)c(Cl)c1	-0.113% (inactive)	–
COc1ccccc1C(=O)NCCn1cc(SCC(=O)NCc2ccco2)c2ccccc21	–	25.9 µM (active)
COc1ccccc1-c1nnc2n1N=C(c1ccc(OC(F)F)c(OCC3CC3)c1)CS2	8.85% (inactive)	–
CN(CC(=O)Nc1ccc(F)cc1)C(=O)c1ccc(-c2ccc(Cl)cc2)o1	0.408% (inactive)	–
O=C1CCN(Cc2ccccc2)CCN1[C@H](CSc1ccccc1)c1ccccc1	26.6% (inactive)	–
CCOc1ccc(NS(=O)(=O)c2ccc(C(=O)NCC(c3ccccc3OC)N3CCCC3)cc2)cc1 (centres undefined)	-1.12% (inactive)	–
CCCOC(=O)c1[nH]c2c(c1C)C(=O)CC(c1cc(OC)c(OC)c(OC)c1)C2 (centres undefined)	–	5.17 µM (active)
COc1cccc(NC(=S)N(CCc2c(C)[nH]c3ccccc23)Cc2ccco2)c1	–	20.6 µM (active)
NC(=O)c1ccc(NC(=O)COC(=O)c2c3c(nc4ccccc24)/C(=C\c2ccc4c(c2)OCO4)CCC3)cc1	–	20.6 µM (active)
Cc1ccc(Nc2nc(-c3sc(NC(=O)c4ccccc4)nc3C)cs2)cc1	-1.44% (inactive)	–
CCN(CC)C(=O)[C@H]1C[C@H](CC(=O)NCC23CC4CC(CC(C4)C2)C3)C(=O)N2CCc3c([nH]c4cc(CCC(=O)N(C)C)ccc34)[C@]12C	-9.18% (inactive)	–
CCCCC(=O)Nc1nnc(S(=O)(=O)N(C)Cc2ccco2)s1	3.15% (inactive)	–
CCN(CC)S(=O)(=O)c1ccc(N2CCOCC2)c(NC(=O)C(C)Oc2ccc(F)cc2)c1 (centres undefined)	–	8.2 µM (active)
COc1ccc(C(=O)NC2CCN(C(=S)Nc3ccccc3)CC2)cc1	4.41% (inactive)	–
O=C(CSc1nc2nccnc2c(=O)n1Cc1cccs1)Nc1ccccc1F	15.3% (inactive)	–
NS(=O)(=O)c1cccc(NC(=O)CN2CCCc3ccccc32)c1	-6.2% (inactive)	–

Compound	activity change, negative = inhibition	Potency
O=C1NCC(=O)N(Cc2ccccc2)/C1=C/c1ccccc1	7.15% (inactive)	–
O=C(CN1CCCCCC1)Nc1ccc(S(=O)(=O)N2CCCCC2)cc1	0.957% (inactive)	–
CCc1ccc(CN(C)C(=O)C2CCC(=O)N(Cc3cccc(OC)c3)C2)nc1 (centres undefined)	16.9% (inactive)	–
Cc1ccc(CC(=O)N(C)CC(=O)N(CC(C)C)c2c(N)n(CC(C)C)c(=O)[nH]c2=O)cc1C	5.07% (inactive)	–
COc1ccc(Br)cc1CN(C)C(=O)C1CC(=O)N(C2CCCC2)C1 (centres undefined)	-4.6% (inactive)	–
COc1ccc(NC(=O)CN(C)C(=O)c2cccc(S(=O)(=O)N3CCN(c4ccccc4)CC3)c2)cc1	-24.7% (inactive)	–
COc1cccc(NC(=O)C2CCCN(c3ncnc4c3nc3n4CCCCC3)C2)c1 (centres undefined)	–	14.6 µM (active)
CCCNC(=O)c1c(N)n(-c2ccc(S(N)(=O)=O)cc2)c2nc3ccccc3nc12	6.21% (inactive)	–
CCCCC(C(=O)OCC(=O)c1ccc(OC)cc1)N1C(=O)c2ccccc2C1=O (centres undefined)	-24% (inactive)	–
Cc1ccc(C)c(N2CCN(C(=O)CCc3nc4ccccc4[nH]3)CC2)c1	-4.67% (inactive)	–
COc1ccccc1NC(=O)C1=C(C)NC(=O)NC1c1ccc(C)s1 (centres undefined)	4.16% (inactive)	–
CCOc1ccc(CN2CCN(Cc3c[nH]c4ccccc34)CC2)cc1	–	13 µM (active)
CCOC(=O)N1CCN(C(=O)c2cn(C)c3ccc(S(=O)(=O)N(CC)CC)cc3c2=O)CC1	0.556% (inactive)	–
COC(=O)c1cnc(Nc2cc(C)ccc2OC)c2ccccc12	-1.92% (inactive)	–
CCN(CC)C(=O)[C@H]1CC(CC(=O)NCc2ccco2)C(=O)N2CCc3c([nH]c4ccccc34)[C@]12C (some centres undefined)	3.39% (inactive)	–
CSc1ccccc1C(=O)OCC(=O)N1CCN(C(C)=O)CC1	6.83% (inactive)	–
COc1ccc(C(=O)NCc2nnc(SCC(=O)NC3=NCCS3)n2C)cc1	-4.54% (inactive)	–
O=C1CC2(CC(c3ccc(Cl)cc3)=NO2)C(=O)N1c1ccccc1 (centres undefined)	-2.34% (inactive)	–
O=C(O)c1cnn2c(C(F)(F)F)cc(-c3ccccc3)nc12	11.5% (inactive)	–
CCN(CC)P(=O)(Nc1ccc(SC(F)F)cc1)c1ccc(N(C)C)cc1NC(=O)c1ccco1 (centres undefined)	–	7.3 µM (active)
COCCn1c(SCC(=O)Nc2cc(Cl)ccc2OC)nc2c(c1=O)SC(C)C2 (centres undefined)	–	25.9 µM (active)
O=C(Cn1cnc2c(OCc3ccccc3)ncnc21)NCCCn1ccnc1	13.1% (inactive)	–
OCCCNc1nccc(-c2cc(Nc3cccc(Cl)c3)ncn2)n1	–	0.92 µM (active)
COc1ccc(/C(C)=N/NC(=O)CCC(=O)Nc2ccc(Cl)cc2Cl)c(OC)c1	-20.7% (inactive)	–
CN(C)/N=C/c1cn(-c2ccccc2)nc1-c1cccnc1	-24.6% (inactive)	–
O=C(NCC(c1ccco1)N1CCc2ccccc21)c1cccc(F)c1 (centres undefined)	-6.47% (inactive)	–
